{"source": "the supplement of paper PMC9262897", "about": "“Low-cost anti-mycobacterial drug discovery using engineered E. coli” (Nature Communications, 2022)", "note": "Counter-ions that a name gives are not always drawn. ± gives the standard deviation of the averaged measurements.", "data": [{"tested_on": "E. coli TESEC Mtb DapB", "test": "growth (OD600 after 10 h); higher = more growth (less inhibition)", "settings": "arabinose induction (level): High; compound 0.1 mM; raw OD600 reference: median of DMSO wells […], cell-free background 0.041", "procedure": "(§1)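 TESEC E. coli strains in which the native enzyme is deleted and replaced by arabinose-inducible Mtb Asd, DapB, CysH or TrpD, each grown in its selective medium. Strains were screened against the Prestwick library at 0.1 mM and 1% DMSO in 384-well format at low and high arabinose induction. Growth is read as OD600 after 10 h in triplicate.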", "values": [{"smiles": "CC(C)(C)NCC(O)c1ccccc1Cl", "note": "(stereo not given) [Tulobuterol]", "growth": "0.181 ± 0.017"}, {"smiles": "CC(C)C[C@H](CN)CC(=O)O", "note": "[Pregabalin]", "growth": "0.201 ± 0.0072"}, {"smiles": "CN1[C@@H]2CC[C@H]1C[C@@H](OC(=O)[C@H](CO)c1ccccc1)C2", "note": "[Hyoscyamine (L)]", "growth": "0.191 ± 0.014"}, {"smiles": "NC(=O)OCCCc1ccccc1", "note": "[Phenprobamate]", "growth": "0.197 ± 0.023"}, {"smiles": "COc1ccc(CCN)cc1OC", "note": "[Homoveratrylamine]", "growth": "0.188 ± 0.012"}, {"smiles": "CC(O)(CS(=O)(=O)c1ccc(F)cc1)C(=O)Nc1ccc(C#N)c(C(F)(F)F)c1", "note": "(stereo not given) [Bicalutamide]", "growth": "0.196 ± 0.015"}, {"smiles": "C[C@]12CC[C@@H]3c4ccc(OC(=O)N(CCCl)CCCl)cc4CC[C@H]3[C@@H]1CC[C@@H]2O", "note": "[Estramustine]", "growth": "0.173 ± 0.0048"}, {"smiles": "c1ccc2nc(N3CCNCC3)ccc2c1", "note": "[Quipazine dimaleate salt]", "growth": "0.215 ± 0.019"}, {"smiles": "CCC(=O)O[C@@](Cc1ccccc1)(c1ccccc1)[C@@H](C)CN(C)C", "note": "[Levopropoxyphene napsylate]", "growth": "0.175 ± 0.026"}, {"smiles": "C1CCc2nnnn2CC1", "note": "[Pentylenetetrazole]", "growth": "0.227 ± 0.037"}, {"smiles": "Fc1ccc(C(OCCN2CCN(CCCc3ccccc3)CC2)c2ccc(F)cc2)cc1", "growth": "0.0461 ± 0.00026"}, {"smiles": "C[C@H](N)[C@H](O)c1ccc(O)c(O)c1", "note": "[Levonordefrin]", "growth": "0.167 ± 0.003"}, {"smiles": "CN1C(=O)CCS(=O)(=O)C1c1ccc(Cl)cc1", "note": "(stereo not given) [Chlormezanone]", "growth": "0.193 ± 0.0088"}, {"smiles": "CCNCC(O)c1cccc(O)c1", "note": "(stereo not given) [Etilefrine hydrochloride]", "growth": "0.205 ± 0.0026"}, {"smiles": "CCCC(C)(COC(N)=O)COC(=O)NC(C)C", "note": "(stereo not given) [Carisoprodol]", "growth": "0.155 ± 0.0092"}, {"smiles": "O=C1CC[C@@]2(O)[C@H]3Cc4ccc(O)c5c4[C@@]2(CCN3CC2CC2)[C@H]1O5", "note": "[Naltrexone hydrochloride dihydrate]", "growth": "0.193 ± 0.0052"}, {"smiles": "CNCC(O)c1ccc(O)cc1", "note": "(racemic) [(+,-)-Synephrine]", "growth": "0.227 ± 0.021"}, {"smiles": "C=CCN1CC[C@]23c4c5ccc(O)c4O[C@H]2C(=O)CC[C@@]3(O)[C@H]1C5", "note": "[Naloxone hydrochloride]", "growth": "0.202 ± 0.0047"}, {"smiles": "NCC1(CC(=O)O)CCCCC1", "note": "[Gabapentin]", "growth": "0.215 ± 0.016"}, {"smiles": "CC(Cc1ccc(O)cc1)NCC(O)c1cc(O)cc(O)c1", "note": "(stereo not given) [Fenoterol hydrobromide]", "growth": "0.201 ± 0.017"}]}, {"tested_on": "E. coli TESEC Mtb DapB", "test": "growth (OD600 after 10 h); higher = more growth (less inhibition)", "settings": "arabinose induction (level): Low; compound 0.1 mM; raw OD600 reference: median of DMSO wells 0.227, cell-free background 0.041", "procedure": "as §1", "values": [{"smiles": "CC(C)(C)NCC(O)c1ccccc1Cl", "note": "(stereo not given) [Tulobuterol]", "growth": "0.21 ± 0.016"}, {"smiles": "CC(C)C[C@H](CN)CC(=O)O", "note": "[Pregabalin]", "growth": "0.231 ± 0.07"}, {"smiles": "CN1[C@@H]2CC[C@H]1C[C@@H](OC(=O)[C@H](CO)c1ccccc1)C2", "note": "[Hyoscyamine (L)]", "growth": "0.29 ± 0.023"}, {"smiles": "NC(=O)OCCCc1ccccc1", "note": "[Phenprobamate]", "growth": "0.215 ± 0.024"}, {"smiles": "COc1ccc(CCN)cc1OC", "note": "[Homoveratrylamine]", "growth": "0.217 ± 0.054"}, {"smiles": "CC(O)(CS(=O)(=O)c1ccc(F)cc1)C(=O)Nc1ccc(C#N)c(C(F)(F)F)c1", "note": "(stereo not given) [Bicalutamide]", "growth": "0.236 ± 0.021"}, {"smiles": "C[C@]12CC[C@@H]3c4ccc(OC(=O)N(CCCl)CCCl)cc4CC[C@H]3[C@@H]1CC[C@@H]2O", "note": "[Estramustine]", "growth": "0.187 ± 0.015"}, {"smiles": "c1ccc2nc(N3CCNCC3)ccc2c1", "note": "[Quipazine dimaleate salt]", "growth": "0.216 ± 0.012"}, {"smiles": "CCC(=O)O[C@@](Cc1ccccc1)(c1ccccc1)[C@@H](C)CN(C)C", "note": "[Levopropoxyphene napsylate]", "growth": "0.205 ± 0.011"}, {"smiles": "C1CCc2nnnn2CC1", "note": "[Pentylenetetrazole]", "growth": "0.274 ± 0.11"}, {"smiles": "Fc1ccc(C(OCCN2CCN(CCCc3ccccc3)CC2)c2ccc(F)cc2)cc1", "growth": "0.0459 ± 0.00085"}, {"smiles": "C[C@H](N)[C@H](O)c1ccc(O)c(O)c1", "note": "[Levonordefrin]", "growth": "0.176 ± 0.043"}, {"smiles": "CN1C(=O)CCS(=O)(=O)C1c1ccc(Cl)cc1", "note": "(stereo not given) [Chlormezanone]", "growth": "0.207 ± 0.011"}, {"smiles": "CCNCC(O)c1cccc(O)c1", "note": "(stereo not given) [Etilefrine hydrochloride]", "growth": "0.224 ± 0.035"}, {"smiles": "CCCC(C)(COC(N)=O)COC(=O)NC(C)C", "note": "(stereo not given) [Carisoprodol]", "growth": "0.191 ± 0.015"}, {"smiles": "O=C1CC[C@@]2(O)[C@H]3Cc4ccc(O)c5c4[C@@]2(CCN3CC2CC2)[C@H]1O5", "note": "[Naltrexone hydrochloride dihydrate]", "growth": "0.219 ± 0.048"}, {"smiles": "CNCC(O)c1ccc(O)cc1", "note": "(racemic) [(+,-)-Synephrine]", "growth": "0.232 ± 0.042"}, {"smiles": "C=CCN1CC[C@]23c4c5ccc(O)c4O[C@H]2C(=O)CC[C@@]3(O)[C@H]1C5", "note": "[Naloxone hydrochloride]", "growth": "0.255 ± 0.059"}, {"smiles": "NCC1(CC(=O)O)CCCCC1", "note": "[Gabapentin]", "growth": "0.278 ± 0.045"}, {"smiles": "CC(Cc1ccc(O)cc1)NCC(O)c1cc(O)cc(O)c1", "note": "(stereo not given) [Fenoterol hydrobromide]", "growth": "0.235 ± 0.05"}]}]}
